PubChem BioAssay AID430 (Sanford-Burnham Center for Chemical Genomics, 2006)
About 1,100 (1.7%) of roughly 63,000 compounds were called active. The sample holds actives, similar compounds and a random draw of the others, so the mix is not that of the screen. Results with a measured potency or affinity are listed apart. Values without a mark were called inactive. Rule as the data show it: active = cytotoxicity above about 50%; inactive = the rest.

experiment: cytotoxicity in HPDE-C7 cells, cell-based, fluorescence, HTS (AID 430); settings: HPDE-C7 pancreatic duct cells viability, at 10 µM, active compounds read high;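 also: cells exposed to compound for 48 hours before viability readout; 0% = vehicle and 100% = reference cytotoxic drug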

Row | Compound | cytotoxicity
1 | CCOc1ccc(-c2nnc(SCC(=O)N(CC)CC)n2N)cc1 | -5.3%
2 | Cc1ccc(N2C(N)=NC(N)=NC23CCCC3)c(C)c1 | -2.3%
3 | Cc1ccccc1OCc1nc(-c2ccc(-n3cccc3)cc2)no1 | 62.3% (active)
4 | Cc1ccccc1OCC(O)Cn1c(SC(C)C)nc2c1c(=O)[nH]c(=O)n2C (stereo not drawn) | 0.7%
5 | O=C(CSc1nnnn1C1CCCC1)N1CCN(C(=O)c2ccco2)CC1 | -11.8%
6 | COc1cc(/C=C/C2=NC(=O)C(C)(C)O2)ccc1O | 53.4% (active)
7 | CCCCOc1cc(C)nc(NCc2ccccc2)n1 | -30.8%
8 | COc1ccc(OC)c(NS(=O)(=O)c2ccc(SC)cc2)c1 | 36.3%
9 | Cn1c(Cn2c(=O)sc3ccccc32)nnc1SCc1ccc(F)cc1 | -3.2%
10 | COc1cccc(C2=CC(c3cc(OC)ccc3OC)n3nnnc3N2)c1 (stereo not drawn) | 70.3% (active)
11 | Cc1cccc(C)c1-n1nnnc1S(=O)(=O)Cc1ccccc1Cl | 1%
12 | COc1cc(NC(=O)c2cnn3c(C)cc(C)nc23)c(OC)cc1Cl | 12.9%
13 | c1ccc2[nH]c(-c3ccnc4ccccc34)nc2c1 | 3%
14 | Cc1ccc(-c2c3c(=O)n(C)c(=O)n(C)c3cn2Cc2ccccn2)cc1 | -3.1%
15 | O=C(CCSc1ccccc1)N1CCOCC1 | 2.9%
16 | CCc1ccc(C2CC(=O)N3CN(c4ccccc4)CSC3=C2C#N)cc1 (stereo not drawn) | -1.3%
17 | O=C1Cc2ccccc2C(=O)N1CCc1ccccc1 | -14.2%
18 | CS(=O)CCC(NS(=O)(=O)c1ccccc1)C(=O)O (stereo not drawn) | -7.3%
19 | COc1ccccc1NC(=O)c1cc(S(=O)(=O)N2CCC3(CC2)OCCO3)ccc1F | 4.8%
20 | Cc1ccc(-c2cc(C(F)F)nc(NCc3cccnc3)n2)cc1 | 28.4%
21 | CCN1C(=O)c2cccc3c(NC(=O)c4ccc(S(=O)(=O)N(C)C)cc4)ccc1c23 | -24.8%
22 | CCOC(=O)/C=C1\SCC(=O)N1CC(=O)Nc1ccccc1OC(F)F | 2.3%
23 | COc1ccccc1Oc1cc(C#N)c(C#N)cc1-n1nnc2ccccc21 | -8.8%
24 | Cc1ccc(NC(=O)CSc2nnc(-c3ccco3)c(-c3ccco3)n2)cc1 | 82.6% (active)
25 | CC(=O)OCC(=O)NCc1ccc2c(c1)OCO2 | -32.4%
26 | CCN(CC)c1ccc(NC(=O)CN2CCN(CC(=O)Nc3ccc(F)cc3)CC2)cc1 | 4.2%
27 | CCSc1nnc(NC(=O)C(Cc2ccccc2)n2cccc2)s1 (stereo not drawn) | -8.7%
28 | Cc1ccc(C(=O)C2=C(O)C(=O)N(CCCN3CCOCC3)C23C(=O)N(C)c2ccccc23)o1 (stereo not drawn) | -20.1%
